Laboratory results reported in PubChem BioAssay.
Active and inactive are the calls of the source. Unless noted, no rule for the calls is given here.

Tests used:
[1] = system: XIP peptide (Xip251-270) binding; assay: XIP fragment 251-270 binding compounds – biochemical, small-molecule microarray, fluorescence 635/667 nm, 0.1 µg/mL protein, primary screen (AID 1182); conditions: fluorescent protein binding, 635 nm, higher = more signal, called active from +8 up or from −8 down
XIP peptide (Xip251-270) = assay: compounds binding XIP fragment 251-270 – biochemical, small-molecule microarray, fluorescence 635/667 nm, 0.5 µg/mL protein, primary screen (AID 1183); conditions: fluorescence 635 nm, higher = more signal
[2] = blood-stage malaria parasite viability loss – strain 3D7, DAPI fluorescence, 100 nL, primary screen (AID 1184);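 also: parasites grown inside human red blood cells in medium with human serum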; conditions: P. falciparum 3D7 growth, 3 d, higher = more signal
[3] = target: Homeobox protein Hox-A13 (Mus musculus) (UniProt Q62424); assay: disruptors of Hoxa13 oligonucleotide interaction – biochemical, fluorescence polarization, labeled oligonucleotide, primary screen (AID 1185); conditions: Hoxa13:DNA binding, 15 min, higher = more signal, called active from +8 up or from −8 down
[4] = blockers of DNA damage checkpoint Chk1 activation – imaging, HeLa, hydroxyurea, phospho-Chk1 antibody, percent positive cells, primary screen (AID 1186); conditions: hydroxyurea-induced phospho-Chk1 immunofluorescence imaging, higher = more signal
[5] = blockers of DNA damage checkpoint Chk1 activation – imaging, HeLa, hydroxyurea, phospho-Chk1 nuclear intensity, primary screen (AID 1187); conditions: hydroxyurea-induced phospho-Chk1 immunofluorescence imaging, higher = more signal

Sequence of Homeobox protein Hox-A13 (Mus musculus) (Q62424 whole entry, looked up): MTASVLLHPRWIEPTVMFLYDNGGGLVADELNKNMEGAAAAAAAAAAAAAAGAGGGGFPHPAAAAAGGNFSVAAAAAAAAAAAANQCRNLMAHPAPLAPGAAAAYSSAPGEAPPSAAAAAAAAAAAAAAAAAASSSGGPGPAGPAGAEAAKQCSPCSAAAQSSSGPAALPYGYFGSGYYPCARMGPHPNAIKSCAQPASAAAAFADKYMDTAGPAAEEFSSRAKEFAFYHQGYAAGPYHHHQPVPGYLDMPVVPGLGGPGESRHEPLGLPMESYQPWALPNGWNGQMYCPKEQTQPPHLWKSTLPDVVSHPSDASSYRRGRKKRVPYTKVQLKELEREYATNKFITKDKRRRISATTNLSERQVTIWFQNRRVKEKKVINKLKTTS

SMILES	composite z-score [1]	composite z-score (XIP peptide (Xip251-270))	z-score [2]	z-score [3]	z-score [4]	z-score [5]
NCCCCCCNC(=O)[C@@H]1C[C@@H]2C(=O)N[C@@H](CCCCN)C(=O)N2[C@@H]1c1cccc(OCCO)c1	1.7 (inactive)	0.832	0.139	-3.22 (inactive)	-0.545 (inactive)	-0.269 (inactive)
O=C1c2ccccc2[C@](Cc2ccccc2I)(C(=O)NCC(F)(F)F)[C@H](c2ccc(CO)cc2)N1C1CCCCC1	0.759 (inactive)	0.841	-1.14	-3.97 (inactive)	-0.68 (inactive)	-0.11 (inactive)
CC(C)N1CC=CC23O[C@@H]4C=CCOC(=O)[C@@H]4[C@H]2C(=O)N(CCCO)[C@@H]3C1=O (some centres not stated)	0.816 (inactive)	0.749	-1.91	-3.62 (inactive)	0.762 (inactive)	0.0478 (inactive)
CCCC[C@@H]1C[C@H]1[C@@H](NC(=O)c1cccs1)c1ccc(C(F)(F)F)cc1	-0.011 (inactive)	-0.289	-0.41	-0.891 (inactive)	0.984 (inactive)	0.516 (inactive)
C=CCC(OC(C)=O)[C@@H]1[C@@H](N(Cc2ccc(-c3cccc(C(F)(F)F)c3)o2)C(=O)c2ccc(-c3ccccc3)cc2)c2cc(OCCCO)ccc2N1C(=O)c1ccc2ccccc2n1 (some centres not stated)	-0.211 (inactive)	-0.102	-0.746	-1.33 (inactive)	0.768 (inactive)	0.615 (inactive)
COC1OC[C@]2(C)[C@H]3C4=C(CN2C(=O)OC(C)(C)C)[C@H](C)C(CO)C(CO)C4CC[C@@H]13 (some centres not stated)	1.48 (inactive)	0.745	-0.892	-4.97 (inactive)	0.495 (inactive)	-0.0531 (inactive)
O=C1C=C(c2ccccc2)C(=O)c2ccc([C@H]3Oc4ccccc4S(=O)(=O)N4CCC[C@@H]34)cc21	-0.668 (inactive)	0.468	-3.17	-3.05 (inactive)	0.808 (inactive)	0.885 (inactive)
